Data from PubChem BioAssay (Tox21).
Results filed as inconclusive are left out. Calls of active or inactive are those of the source. Unless noted, the call rests on the fitted dose curve.

What was measured:
[1] = qHTS assay to identify small molecule agonists of H2AX (AID 1224845; active means well fitted activation curve with a large enough effect in the signal ratio in the repeat runs, not every such curve was filed as active; the % refers to the signal ratio)
Procedure, shortened: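 Phospho-H2AX Ser139 measured by HTRF (ex 320 nm; em 665 and 620 nm) after 24 hr antibody incubation. Compounds, 15 concentrations, 0.76% DMSO, were applied to CHO-K1 cells for 3hr at 37C before lysis.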

Aromatase (Homo sapiens) = Aromatase (Homo sapiens) (UniProt P11511); experiment: qHTS assay to identify aromatase inhibitors (AID 743083; active means well fitted curve in the direction sought with a large enough effect in the repeat runs; an effect the other way counts as inactive or inconclusive; further: nearly all actives have a fitted effect of over 55% in size; further: potency means the concentration at half of the fitted maximal effect)
[2] = molecular target: Aryl hydrocarbon receptor (Homo sapiens) (UniProt P35869); experiment: qHTS assay to identify small molecule that activate the aryl hydrocarbon receptor (AhR) signaling pathway (AID 743085; active means well fitted curve in the direction sought with a large enough effect in the repeat runs; an effect the other way counts as inactive or inconclusive;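 further: HG2L7.5c1 human HepG2 liver cells with stably integrated DRE-driven firefly reporter; series mostly up to about 70 µM; nearly all actives have a fitted effect of over 15% in size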)
Procedure, shortened: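 Luminescence (ONE-Glo) from a dioxin-responsive-element luciferase reporter in HG2L7.5c1 HepG2 cells after 24 hr compound exposure at 37C; viability measured by CellTiter-Fluor fluorescence beforehand.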

[3] = Caspase-3/7 induction in HepG2 cells by small molecules, qHTS assay (AID 1346978; active means well fitted curve in the direction sought with a large enough effect in the repeat runs; an effect the other way counts as inactive or inconclusive; further: nearly all actives have a fitted effect of over 15% in size)
Procedure, shortened: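 Caspase-3/7 induction was measured by Caspase-Glo 3/7 luminescence (30 min, room temperature) after a 17 hr compound exposure of wild-type HepG2 cells seeded at 2,000 per well and pre-incubated 5 hr.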

[4] = molecular target: Acetylcholinesterase (Homo sapiens) (UniProt P22303); experiment: Acetylcholinesterase (AChE) small molecule antagonists: colormetric cell-based qHTS assay (AID 1347395); further: nearly all actives have a fitted effect of over 30% in size
Procedure, shortened: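 Colorimetric readout: DTNB quantifies thiocholine from acetylthiocholine hydrolysed by endogenous AChE of SH-SY5Y cells (2,000/well, plated overnight). Compound pretreatment 30 min, substrate incubation 90 min, both 37 C.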

[5] = molecular target: Acetylcholinesterase (Homo sapiens) (UniProt P22303); experiment: Acetylcholinesterase (AChE) small molecule antagonists: enzyme-based qHTS assay (AID 1347397); conditions: Potency: AChE enzyme activity inhibition; outcome: AChE enzyme activity inhibition; further: nearly all actives have a fitted effect of over 55% in size
Procedure, shortened: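 Absorbance-based detection of thiocholine with DTNB served as the read-out. Recombinant human AChE was exposed to compound for 30 min at RT before a 10 min RT incubation with acetylthiocholine.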

[6] = molecular target: Acetylcholinesterase (Homo sapiens) (UniProt P22303); experiment: Acetylcholinesterase (AChE) small molecule antagonists: fluorescence cell-based qHTS assay (AID 1347398); conditions: Potency: AChE activity; outcome: AChE activity; further: nearly all actives have a fitted effect of over 50% in size
Procedure, shortened: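 Fluorimetric cell-based assay: intact SH-SY5Y cells, 30 min compound preincubation at 37 C, acetylthiocholine substrate with thiol probe Thiolite Green, 40 min RT development, fluorescence 490/520 nm.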

[7] = molecular target: Acetylcholinesterase (Homo sapiens) (UniProt P22303); experiment: Acetylcholinesterase (AChE) small molecule antagonists: enzyme-based qHTS assay with human liver microsomes (AID 1347399); conditions: Potency: qHTS inhibition; outcome: qHTS inhibition; further: nearly all actives have a fitted effect of over 60% in size
Procedure, shortened: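 Recombinant human AChE (50 mU/mL in the enzyme mix) and human liver microsomes (0.25 mg/mL final) were preincubated with compound and NADPH (0.25 mg/mL final) for 30 min at 37 C. Acetylthiocholine/DTNB was then added; thiocholine was read colorimetrically after 10 min at room temperature.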

[8] = molecular target: Thyrotropin receptor (Homo sapiens) (UniProt P16473); experiment: qHTS assay to identify small molecule agonists of the thyroid stimulating hormone receptor (TSHR) signaling pathway (AID 1224843); further: nearly all actives have a fitted effect of over 45% in size
Procedure, shortened: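 HEK293 cells stably bearing the thyrotropin receptor were plated at 800 cells/well and challenged with compound (30 min, RT). Accumulated cAMP was quantified via cAMP-d2 competing for cryptate-tagged antibody.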

Measured: Potency

Aromatase (Homo sapiens), sequence (P11511 whole entry, looked up): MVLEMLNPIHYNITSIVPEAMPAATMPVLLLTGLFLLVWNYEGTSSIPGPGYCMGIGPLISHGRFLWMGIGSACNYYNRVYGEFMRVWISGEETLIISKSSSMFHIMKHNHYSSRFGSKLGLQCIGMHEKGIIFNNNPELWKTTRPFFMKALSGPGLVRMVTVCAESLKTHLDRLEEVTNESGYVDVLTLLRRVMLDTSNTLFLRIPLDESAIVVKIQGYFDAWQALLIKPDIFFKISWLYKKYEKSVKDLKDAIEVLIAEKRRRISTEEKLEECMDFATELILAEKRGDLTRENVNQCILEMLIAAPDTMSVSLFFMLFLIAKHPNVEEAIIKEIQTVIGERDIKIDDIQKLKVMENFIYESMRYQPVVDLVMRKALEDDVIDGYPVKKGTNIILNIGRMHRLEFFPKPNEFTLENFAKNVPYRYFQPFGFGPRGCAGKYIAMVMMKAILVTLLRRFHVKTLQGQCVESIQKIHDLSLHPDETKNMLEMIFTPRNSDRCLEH
Acetylcholinesterase (Homo sapiens), sequence (P22303 whole entry, looked up): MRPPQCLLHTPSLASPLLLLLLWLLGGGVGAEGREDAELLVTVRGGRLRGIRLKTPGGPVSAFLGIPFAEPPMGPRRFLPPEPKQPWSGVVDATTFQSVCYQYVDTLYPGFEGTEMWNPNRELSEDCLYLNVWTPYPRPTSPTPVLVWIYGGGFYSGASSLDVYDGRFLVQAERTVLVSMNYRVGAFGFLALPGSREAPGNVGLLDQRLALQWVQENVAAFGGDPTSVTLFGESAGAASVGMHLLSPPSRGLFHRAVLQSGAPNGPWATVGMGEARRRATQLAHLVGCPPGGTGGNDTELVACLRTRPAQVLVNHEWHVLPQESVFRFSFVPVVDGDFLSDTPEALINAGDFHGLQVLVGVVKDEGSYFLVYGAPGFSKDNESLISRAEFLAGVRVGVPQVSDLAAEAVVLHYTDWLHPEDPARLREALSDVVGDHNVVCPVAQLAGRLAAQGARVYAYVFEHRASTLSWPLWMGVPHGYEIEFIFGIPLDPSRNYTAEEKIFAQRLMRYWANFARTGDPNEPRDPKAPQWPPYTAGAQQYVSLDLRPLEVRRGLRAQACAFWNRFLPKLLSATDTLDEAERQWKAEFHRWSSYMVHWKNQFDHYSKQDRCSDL
Aryl hydrocarbon receptor (Homo sapiens), sequence (P35869 whole entry, looked up): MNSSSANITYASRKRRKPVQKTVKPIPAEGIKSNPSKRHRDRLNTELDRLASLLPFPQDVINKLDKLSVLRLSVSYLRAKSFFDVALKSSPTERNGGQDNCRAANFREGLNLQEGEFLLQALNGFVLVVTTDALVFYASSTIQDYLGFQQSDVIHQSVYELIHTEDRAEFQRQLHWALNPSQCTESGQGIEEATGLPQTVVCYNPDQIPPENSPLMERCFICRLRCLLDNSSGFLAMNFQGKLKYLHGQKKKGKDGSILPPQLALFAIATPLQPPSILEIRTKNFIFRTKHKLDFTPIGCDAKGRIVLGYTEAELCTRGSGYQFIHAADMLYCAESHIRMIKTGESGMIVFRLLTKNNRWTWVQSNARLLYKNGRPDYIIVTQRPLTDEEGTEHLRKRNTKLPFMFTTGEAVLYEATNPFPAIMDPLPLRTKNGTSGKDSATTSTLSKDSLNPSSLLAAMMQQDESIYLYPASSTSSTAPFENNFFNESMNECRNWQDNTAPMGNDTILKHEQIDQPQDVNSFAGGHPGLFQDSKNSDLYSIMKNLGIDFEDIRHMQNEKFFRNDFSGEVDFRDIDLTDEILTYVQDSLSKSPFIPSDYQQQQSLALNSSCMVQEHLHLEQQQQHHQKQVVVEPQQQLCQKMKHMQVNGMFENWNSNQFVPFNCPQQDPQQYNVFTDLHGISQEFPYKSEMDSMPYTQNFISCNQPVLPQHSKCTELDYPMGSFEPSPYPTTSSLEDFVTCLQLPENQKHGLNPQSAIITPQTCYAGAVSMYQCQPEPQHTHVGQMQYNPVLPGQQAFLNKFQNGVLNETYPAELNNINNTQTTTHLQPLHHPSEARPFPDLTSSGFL
Thyrotropin receptor (Homo sapiens), sequence (P16473 whole entry, looked up): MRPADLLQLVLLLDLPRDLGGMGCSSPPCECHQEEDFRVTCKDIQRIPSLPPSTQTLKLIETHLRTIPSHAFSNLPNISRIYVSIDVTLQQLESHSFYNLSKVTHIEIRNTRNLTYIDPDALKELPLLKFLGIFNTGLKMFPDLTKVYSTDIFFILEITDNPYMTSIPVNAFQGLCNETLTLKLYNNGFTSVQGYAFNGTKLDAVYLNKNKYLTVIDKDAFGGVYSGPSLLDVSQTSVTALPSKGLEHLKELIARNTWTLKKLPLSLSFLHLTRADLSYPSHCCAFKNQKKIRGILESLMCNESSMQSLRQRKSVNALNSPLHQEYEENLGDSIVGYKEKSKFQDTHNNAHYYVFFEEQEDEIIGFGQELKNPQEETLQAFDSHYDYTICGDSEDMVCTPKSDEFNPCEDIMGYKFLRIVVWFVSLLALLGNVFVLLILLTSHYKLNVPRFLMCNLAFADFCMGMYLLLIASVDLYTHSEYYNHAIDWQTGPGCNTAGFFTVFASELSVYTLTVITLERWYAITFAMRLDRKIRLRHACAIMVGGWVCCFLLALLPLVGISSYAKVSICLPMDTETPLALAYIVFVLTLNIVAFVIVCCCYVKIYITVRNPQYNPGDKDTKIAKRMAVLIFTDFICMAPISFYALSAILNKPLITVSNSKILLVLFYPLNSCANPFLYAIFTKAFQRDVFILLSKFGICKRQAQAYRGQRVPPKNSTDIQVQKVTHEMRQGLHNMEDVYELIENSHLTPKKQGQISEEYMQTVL

CN1[C@@H]2CC[C@@H]1CC(OC(=O)C(CO)c1ccccc1)C2 (stereo partly drawn)
inactive: [1]

O=C1OC(=O)c2c(Br)c(Br)c(Br)c(Br)c21
not listed: [8]
inactive: all other assays above

CCCCCCCC#N
not listed: [2] | [8]
inactive: all other assays above

Oc1ccc(Cl)cc1Cc1cc(Cl)ccc1O
active: Aromatase (Homo sapiens) 31.2 µM
not listed: [1] | [3]
inactive: all other assays above
